“And” between values parts separate entries of the source, which are not always exact repeats. Equal entries are not always repeated. The source made the active and inactive calls. The calls were made as follows: active = hit-call score of the fitted dose curve at least 0.9, where 1 is the maximum; inactive = score below 0.9.
Read-out: Interleukin-1 alpha (IL1a), IL1A (gene 3552)
Assay: BSK_KF3CT_IL1a: BioMAP Diversity Plus: KF3CT Assay for Interleukin-1 alpha (IL1a) Biomarker Activity (AID 2283070)
Details: primary human keratinocytes with fibroblasts; actives raise or lower the signal
Protocol: BSK_KF3CT is a cell-based, multiplexed-readout assay that uses keratinocytes and foreskin fibroblasts, a human skin primary cell co-culture, with measurements taken at 24 hours after chemical dosing in a 96-well plate.BSK_KF3CT_IL1a is an assay component measured in the BSK_KF3CT assay. It measures IL-1a antibody related to regulation of gene expression using ELISA technology.Data from the assay component BSK_KF3CT_IL1a was analyzed into 1 assay endpoint. This assay endpoint, BSK_KF3CT_IL1a, was analyzed with bidirectional fitting relative to DMSO as the negative control and baseline of activity. Using a type of binding reporter, gain or loss-of-signal activity can be used to understand changes in the signaling as they relate to the gene IL1A. Furthermore, this assay endpoint can be referred to as a primary readout, because this assay has produced multiple assay endpoints where this one serves a signaling function. To generalize the intended target to other relatable targets, this assay endpoint is annotated to the cytokine intended target family, where the subfamily is interleukins.
The levels of cell surface (or secreted, indicated by the prefix "s") biomarker endpoints were measured by ELISA. Overt cytotoxicity to cells in confluent adherent cultures (all systems other than the BT system) was assessed by measuring total protein levels using sulforhodamine B (SRB) staining in parallel cultures at the time of biomarker measurements, indicated as SRB endpoints. For proliferation assays for adherent cell types, individual cell types are cultured at sub-confluence and relative cell numbers quantified by SRB staining at time points optimized for each system (48 h: 3C and CASM3C systems; 72 h: BT and HDF3CGF systems; 96 h: SAg system). SRB was performed by staining cells with 0.1% SRB after fixation with 10% TCA and reading wells at 560 nm.Viability and proliferation of PBMC (T cells) was quantified by Alamar Blue reduction for the SAg and BT systems. For PBMC viability (referred to as PBMC Cytotoxicity within the assay endpoint names), cells were plated (75,000/well in a 96-well plate) and then chemical samples added for 1 h before addition of activators, SEB and TSST-1 (20 ng/mL final concentration each). Cells were incubated for 90 h. Then, Alamar Blue (20 uL/well) (Invitrogen, Cat DAL1100) was added for 6 h, and the plates were read with a fluorescence microplate reader at 546/580 nm (excitation/emission). For PBMC proliferation, cells were plated and activated as above but incubated for only 16 h prior to addition of Alamar Blue. Plates were read after 6 h.

Row | SMILES | AC50 | outcome
1 | C/C=C\C/C=C/CCCCCCCCOC(C)=O | 26.3 µM (active) | –
2 | O=Nc1ccc(O)cc1 | – | inactive
3 | O=c1c2ccccc2oc2ccccc12 | – | inactive
4 | CC(C)C(=O)C(C)C | – | inactive
5 | CO[Si](OC)(OC)c1ccccc1 | – | inactive
6 | CCOC(=O)c1ccccc1C(=C1C=C(Br)C(=O)C(Br)=C1)c1cc(Br)c(O)c(Br)c1 | 3.49 µM (active) and 3.47 µM (active) | –
7 | CCCCC(CC)COC(=O)c1ccccc1O (stereo unspecified) | – | inactive
8 | C#CC1(O)CC[C@H]2[C@@H]3CCC4=CCCC[C@@H]4[C@H]3CC[C@@]21C (stereo partly specified) | 31.7 µM (active) | –
9 | CCOc1nc(F)cc2nc(S(=O)(=O)Nc3c(Cl)cccc3C(=O)OC)nn12 | – | inactive
10 | C=C[Si](OC(C)=O)(OC(C)=O)OC(C)=O | – | inactive
11 | CC1OC1C1CCC2(C)OC2C1 (stereo unspecified) | – | inactive
12 | O=C1CCCN1CCO | – | inactive
13 | O=C(Nc1ccccc1SSc1ccccc1NC(=O)c1ccccc1)c1ccccc1 | – | inactive
14 | c1ccc(-c2ccccn2)nc1 | – | inactive
15 | C=CCOc1c(Br)cc(Br)cc1Br | 20 µM (active) | –
16 | CCCCCCCCc1ccc(Nc2ccc(CCCCCCCC)cc2)cc1 | – | inactive
17 | Nc1ccc(N)c(Cl)c1 | 8.84 µM (active) and 11.4 µM (active) | –
18 | c1ccc2c(c1)ccc1cc3c(ccc4ccccc43)cc12 | – | inactive

Row | SMILES | AC50 | outcome
19 | CCCCC(CC)COCC1CO1 (stereo unspecified) | – | inactive
20 | N#[N+]c1ccc2c(S(=O)(=O)[O-])cccc2c1O | – | inactive
21 | CCCCCCCCCCCCCCCC[N+](C)(C)CC | 3.23 µM (active) | –
22 | O=C(c1ccc(O)cc1)c1ccc(O)cc1O | – | inactive
23 | S=C(NC1CCCCC1)NC1CCCCC1 | – | inactive
24 | CC(C)(c1cc(Br)c(OCCO)c(Br)c1)c1cc(Br)c(OCCO)c(Br)c1 | 12.1 µM (active) | –
25 | COCc1c(C(C)C)nc(C(C)C)c(/C=C/[C@@H](O)C[C@@H](O)CC(=O)O)c1-c1ccc(F)cc1 | – | inactive
26 | COc1ccc2nc(N)sc2c1 | – | inactive
27 | c1ccc2c(c1)ccc1ncccc12 | 8.26 µM (active) | –
28 | CCO[Si](C)(OCC)OCC | – | inactive
29 | CCO[Si](CCCN=C=O)(OCC)OCC | – | inactive
30 | C=CC(=O)OCC(Br)CBr (stereo unspecified) | 32.2 µM (active) | –
31 | CCCCC/C=C\C/C=C\CCCCCCCC(=O)OC | 26.9 µM (active) | –
32 | CCCCNc1ccc(NCCCC)c2c1C(=O)c1ccccc1C2=O | – | inactive
33 | C=CCOCC(O)CCl (stereo unspecified) | – | inactive
34 | CN1C(=O)N(C)C(O)C1O (stereo unspecified) | – | inactive
35 | O=C(Cl)c1cc(C(=O)Cl)cc(C(=O)Cl)c1 | 33.8 µM (active) | –
36 | C=CC=CC=CCCCCC | – | inactive

Source: PubChem BioAssay (EPA / NIEHS)
